Bioassay records (PubChem BioAssay)
CYP2C19 inh = blockers of cytochrome P450 2C19 activity – biochemical, luminescence, ADME assay, primary screen | P33261 | CYP2C19 Supersomes, luciferin-H EGE luminescence, 30 min | inhibition, % at 5 µM | 21% of 96,000 active | AID 778, 2007;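 active means CYP2C19 inhibition above a set limit at 5 µM in the primary screen, cut at about 50% in these data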;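 further: plate controls were negative control wells for no effect and 2.5 mM tranylcypromine positive control for full effect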
CYP2C9 inh = blockers of cytochrome P450 2C9 activity – biochemical, luminescence, ADME assay, primary screen; P11712; CYP2C9 Supersomes, luciferin-H conversion; inhibition, % at 5 µM; 20% of 96,000 active; AID 777, 2007;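 active means blocking of liver enzyme CYP2C9 beyond about 50% at 5 µM, limit read from the data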
CYP2C9 act = human CYP2C9 activators, primary screen, biochemical, luminescence; Cytochrome P450 2C9 (Homo sapiens), P11712; recombinant CYP2C9, luciferin-H conversion; stronger effect = higher value; factor 1 = untreated enzyme, 0 = blocked; activation factor at 5 µM; 1.4% of 96,000 active;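 active means activation factor of 2 or more for CYP2C9 at a 5 µM dose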;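 further: 0 = sulfaphenazole-blocked wells and 1 = vehicle-only wells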
sEH inh = soluble epoxide hydrolase inhibitors, primary screen, biochemical, human sEH; Bifunctional epoxide hydrolase 2 (Homo sapiens), P34913; AID 707, 2007; recombinant human sEH enzymatic activity assay; inhibition, % at 2 µM; 0.34% of 91,000 active; in the data active means inhibition above about 80%
Target sequence (P34913 whole entry, looked up): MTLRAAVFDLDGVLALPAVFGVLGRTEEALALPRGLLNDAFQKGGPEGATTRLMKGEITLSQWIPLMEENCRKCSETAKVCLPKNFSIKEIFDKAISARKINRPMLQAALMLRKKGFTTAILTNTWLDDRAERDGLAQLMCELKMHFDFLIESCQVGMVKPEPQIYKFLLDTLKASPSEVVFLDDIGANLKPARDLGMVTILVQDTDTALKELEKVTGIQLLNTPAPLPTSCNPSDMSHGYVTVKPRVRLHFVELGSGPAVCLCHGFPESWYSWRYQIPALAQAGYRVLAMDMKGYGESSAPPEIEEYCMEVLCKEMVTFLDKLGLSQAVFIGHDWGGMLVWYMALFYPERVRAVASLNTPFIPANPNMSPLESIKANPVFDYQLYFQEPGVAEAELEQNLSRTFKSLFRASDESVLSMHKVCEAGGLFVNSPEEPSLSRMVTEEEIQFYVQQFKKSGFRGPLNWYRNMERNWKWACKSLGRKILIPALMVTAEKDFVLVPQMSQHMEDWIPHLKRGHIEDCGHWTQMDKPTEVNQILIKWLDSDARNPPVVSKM
CYP2C19 act = human CYP2C19 activators, primary screen, biochemical, luminescence | Cytochrome P450 2C19 (Homo sapiens), P33261 | recombinant CYP2C19, luciferin-H EGE luminescence; stronger effect = higher value; 0 = fully inhibited enzyme, 1 = untreated enzyme | activation factor at 5 µM | 96,000 tested, under 10 active;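 active means activation factor of at least 2 at 5 µM in the primary screen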;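 further: 0 = wells with 2.5 mM tranylcypromine and 1 = vehicle-only wells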
sEH activator = soluble epoxide hydrolase activators, primary screen, biochemical, human sEH. Bifunctional epoxide hydrolase 2 (Homo sapiens), P34913. 0.04% of 91,000 active. purified human sEH enzymatic activity, activator screen. AID 717, 2007. activation, % at 2 µM; in the data active means activation above about 37%
* = called active by the depositor. Compounds with a hit are over-represented: about 27% of the library has one in this group of screens.

Results for CCC(=O)c1ccc(OCC(O)CN2CCN(C(c3ccccc3)c3ccccc3)CC2)cc1 (stereo unspecified) ?
CYP2C19 inh: 46; CYP2C9 inh: 67*; CYP2C9 act: 0.3; sEH inh: 0; CYP2C19 act: 0.5; sEH activator: -2

Results for O=C(Nc1nc(-c2ccccc2)cs1)c1cccc(S(=O)(=O)N2CCN(Cc3ccccc3)CC2)c1 ?
CYP2C19 inh: 53*; CYP2C9 inh: 90*; CYP2C9 act: 0.1; sEH inh: 2; CYP2C19 act: 0.5; sEH activator: -5

What do the screens show for `Clc1ccc(SCc2cc(-c3ccccc3)on2)cc1`?
CYP2C19 inh: 90*; CYP2C9 inh: -19; CYP2C9 act: 1.2; sEH inh: 9; CYP2C19 act: 0.1; sEH activator: -7

How did CCC1(C)N=C(c2ccc3c(c2)OCO3)CC(c2ccccc2O)N1 (stereo unspecified) do in these assays?
CYP2C19 inh: 59*; CYP2C9 inh: 74*; CYP2C9 act: 0.3; sEH inh: -18; CYP2C19 act: 0.4; sEH activator: 15

How did Cn1c(=O)cc(SCC(=O)Nc2cccnc2)c2ccccc21 do in these assays?
CYP2C19 inh: 18; CYP2C9 inh: -102; CYP2C9 act: 2*; CYP2C19 act: 0.8

What do the screens show for `O=C(CSCc1ccccc1Cl)NN=C1CCCCCC1`?
CYP2C19 inh: 63*; CYP2C9 inh: 12; CYP2C9 act: 0.9; sEH inh: 62; CYP2C19 act: 0.4; sEH activator: -61

Results for CC(=O)NC(CCS(C)(=O)=O)C(=O)Nc1ccc(F)cc1Cl (stereo unspecified) ?
CYP2C19 inh: 7; CYP2C9 inh: 5; CYP2C9 act: 0.9; sEH inh: 1; CYP2C19 act: 0.9; sEH activator: 0

What do the screens show for `COC(=O)C1=C(C)OC(N)=C(C#N)C1c1cc(OC)c(OCC(N)=O)cc1Cl` (stereo unspecified)?
CYP2C19 inh: -1; CYP2C9 inh: 47; CYP2C9 act: 0.5; sEH inh: 12; CYP2C19 act: 1; sEH activator: -11

How did CC(C)Oc1ccccc1-c1nc(SCC(=O)O)n[nH]1 do in these assays?
CYP2C19 inh: -2; CYP2C9 inh: -7; CYP2C9 act: 1.1; sEH inh: -14; CYP2C19 act: 1; sEH activator: 17

How did COc1ccc(C(=O)Nc2cccc(OC(=O)c3ccc(C)c(C)c3)c2)cc1 do in these assays?
CYP2C19 inh: 27; CYP2C9 inh: 70*; CYP2C9 act: 0.3; sEH inh: 2; CYP2C19 act: 0.7; sEH activator: 0

How did CCOC(=O)CSc1nc(-c2ccccc2)nc2c1oc1ccccc12 do in these assays?
CYP2C19 inh: -15; CYP2C9 inh: -6; CYP2C9 act: 1.1; sEH inh: 3; CYP2C19 act: 1.1; sEH activator: 0

What do the screens show for `CC(C)(C)NC(=O)NC(=O)COC(=O)CCCc1c[nH]c2ccccc12`?
CYP2C19 inh: 39; CYP2C9 inh: 21; CYP2C9 act: 0.8; sEH inh: 12; CYP2C19 act: 0.6; sEH activator: -11

How did CSc1ccccc1C(=O)NCC1CCCO1 (stereo unspecified) do in these assays?
CYP2C19 inh: 3; CYP2C9 inh: 4; CYP2C9 act: 1; sEH inh: -18; CYP2C19 act: 1; sEH activator: 15

How did O=C(NCc1ccco1)c1ccc(Cn2c(=O)c3ccccc3n(Cc3ccc(Cl)cc3)c2=O)cc1 do in these assays?
CYP2C19 inh: 76*; CYP2C9 inh: 86*; CYP2C9 act: 0.1; sEH inh: 3; CYP2C19 act: 0.2; sEH activator: -1

Results for COc1cc(NC(=O)c2cc(-n3cnnc3)ccc2Cl)cc(OC)c1 ?
CYP2C19 inh: 11; CYP2C9 inh: 7; CYP2C9 act: 0.9; sEH inh: 11; CYP2C19 act: 0.9; sEH activator: -6

Results for CN(C(=O)CCN1C(=O)C(C)(C)Nc2ccccc21)c1ccccc1 ?
CYP2C19 inh: 76*; CYP2C9 inh: 29; CYP2C9 act: 0.7; sEH inh: 4; CYP2C19 act: 0.2; sEH activator: 0

How did Cn1cc(CC(=O)N2CCN(c3ccccc3F)CC2)c2ccccc21 do in these assays?
CYP2C19 inh: 100*; CYP2C9 inh: -65; CYP2C9 act: 1.6; sEH inh: -1; CYP2C19 act: 0; sEH activator: -2

Results for O=C(O)CCc1c(C(=O)O)[nH]c2ccccc12 ?
CYP2C19 inh: 6; CYP2C9 inh: 54*; CYP2C9 act: 0.5; sEH inh: 4; CYP2C19 act: 0.9; sEH activator: -3
